Measurements reported in the supplement of paper PMC9694430.

What was measured:
Test in all cases: thermal shift delta Tm vs DMSO control; higher = stronger stabilization (binding)
Conditions in all cases: 12.5 µM; protein concentration 2 µM
LOC_OS01G57100-cb003 = system: LOC_OS01G57100-cb003
Summary of the method: (§1)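 Heating from 25°C to 95°C at 0.05°C/s, fluorescence was recorded for 19.5 μl wells of 2 μM E. coli-expressed, purified rice kinase domain in 100 mM potassium phosphate pH 7.5, 150 mM NaCl, 10% glycerol and 5 × SYPRO Orange with compound in DMSO. Boltzmann fits gave melting temperatures for this differential scanning fluorimetry assay. The shift reported is the mean of three replicates against the DMSO-only protein.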

LOC_OS01G60330-cb001 = system: LOC_OS01G60330-cb001
Summary of the method: as §1

LOC_OS01G60700-cb002 = system: LOC_OS01G60700-cb002
Summary of the method: as §1

LOC_OS01G63280-cb003 = system: LOC_OS01G63280-cb003
Summary of the method: as §1

LOC_OS01G67340-cb003 = system: LOC_OS01G67340-cb003
Summary of the method: as §1

LOC_OS01G70970-cb002 = system: LOC_OS01G70970-cb002
Summary of the method: as §1

LOC_OS02G07810-cb001 = system: LOC_OS02G07810-cb001
Summary of the method: as §1

LOC_OS02G08530-cb003 = system: LOC_OS02G08530-cb003
Summary of the method: as §1

LOC_OS02G14120-cb001 = system: LOC_OS02G14120-cb001
Summary of the method: as §1

LOC_OS02G17970-cb001 = system: LOC_OS02G17970-cb001
Summary of the method: as §1

LOC_OS02G45750-cb003 = system: LOC_OS02G45750-cb003
Summary of the method: as §1

LOC_OS02G54510-cb004 = system: LOC_OS02G54510-cb004
Summary of the method: as §1

LOC_OS03G04050-cb001 = system: LOC_OS03G04050-cb001
Summary of the method: as §1

LOC_OS03G12390-cb001 = system: LOC_OS03G12390-cb001
Summary of the method: as §1

LOC_OS03G27990-cb004 = system: LOC_OS03G27990-cb004
Summary of the method: as §1

LOC_OS03G50450-cb001 = system: LOC_OS03G50450-cb001
Summary of the method: as §1

LOC_OS03G50810-cb003 = system: LOC_OS03G50810-cb003
Summary of the method: as §1

LOC_OS04G35114-cb001 = system: LOC_OS04G35114-cb001
Summary of the method: as §1

LOC_OS04G38480-cb003 = system: T1, LOC_OS04G38480-cb003
T1 sequence (whole entry): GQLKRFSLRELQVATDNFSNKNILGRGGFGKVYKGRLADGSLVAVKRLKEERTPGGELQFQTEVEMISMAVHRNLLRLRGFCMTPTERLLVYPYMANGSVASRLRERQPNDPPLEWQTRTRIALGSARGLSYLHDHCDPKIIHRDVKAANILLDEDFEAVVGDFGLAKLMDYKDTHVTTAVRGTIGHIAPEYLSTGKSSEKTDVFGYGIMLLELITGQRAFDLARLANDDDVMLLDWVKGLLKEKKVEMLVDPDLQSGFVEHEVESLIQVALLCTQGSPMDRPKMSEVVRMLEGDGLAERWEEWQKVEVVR
Summary of the method: as §1

LOC_OS04G41100-cb001 = system: T2, LOC_OS04G41100-cb001
T2 sequence (whole entry): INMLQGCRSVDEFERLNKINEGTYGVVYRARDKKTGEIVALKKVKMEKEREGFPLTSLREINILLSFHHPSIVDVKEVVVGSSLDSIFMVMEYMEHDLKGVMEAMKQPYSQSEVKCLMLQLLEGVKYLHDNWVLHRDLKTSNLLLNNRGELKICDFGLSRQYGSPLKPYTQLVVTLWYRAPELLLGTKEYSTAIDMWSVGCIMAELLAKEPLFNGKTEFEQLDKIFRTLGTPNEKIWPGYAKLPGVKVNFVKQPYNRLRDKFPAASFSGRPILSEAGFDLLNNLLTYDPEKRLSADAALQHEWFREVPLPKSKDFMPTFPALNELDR
Summary of the method: as §1
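Also: purified Escherichia coli-expressed rice kinase domain construct.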

| Compound | thermal shift delta Tm (LOC_OS01G57100-cb003) [°C] | thermal shift delta Tm (LOC_OS01G60330-cb001) [°C] | thermal shift delta Tm (LOC_OS01G60700-cb002) [°C] | thermal shift delta Tm (LOC_OS01G63280-cb003) [°C] | thermal shift delta Tm (LOC_OS01G67340-cb003) [°C] | thermal shift delta Tm (LOC_OS01G70970-cb002) [°C] | thermal shift delta Tm (LOC_OS02G07810-cb001) [°C] | thermal shift delta Tm (LOC_OS02G08530-cb003) [°C] | thermal shift delta Tm (LOC_OS02G14120-cb001) [°C] | thermal shift delta Tm (LOC_OS02G17970-cb001) [°C] | thermal shift delta Tm (LOC_OS02G45750-cb003) [°C] | thermal shift delta Tm (LOC_OS02G54510-cb004) [°C] | thermal shift delta Tm (LOC_OS03G04050-cb001) [°C] | thermal shift delta Tm (LOC_OS03G12390-cb001) [°C] | thermal shift delta Tm (LOC_OS03G27990-cb004) [°C] | thermal shift delta Tm (LOC_OS03G50450-cb001) [°C] | thermal shift delta Tm (LOC_OS03G50810-cb003) [°C] | thermal shift delta Tm (LOC_OS04G35114-cb001) [°C] | thermal shift delta Tm (LOC_OS04G38480-cb003) [°C] | thermal shift delta Tm (LOC_OS04G41100-cb001) [°C] |
| --- | --- | --- | --- | --- | --- | --- | --- | --- | --- | --- | --- | --- | --- | --- | --- | --- | --- | --- | --- | --- |
| C=CC(=O)N1CCN(CCCn2c(=O)c(-c3c(Cl)c(OC)cc(OC)c3Cl)cc3cnc(NC)nc32)CC1 | 1.48 | -0.24 | 0.2 | -0.06 | 0.02 | 0.17 | -0.82 | 0.53 | 0.67 | -0.31 | 1.93 | 0.21 | 0.58 | -0.09 | 0.48 | 0.92 | 0.26 | -0.04 | 0.5 | 0.38 |
| Cc1cc(Nc2cc(Cl)nc(Oc3ccc([N+](=O)[O-])cc3)n2)n[nH]1 [Autophinib] | 1.52 | 0.66 | -0.44 | 0.94 | 0.51 | 1.07 | -0.12 | 0.84 | 0.42 | 0.46 | 1.3 | 0.33 | 0.63 | 0.34 | 0.56 | 0.75 | 0.7 | 0.47 | 1.06 | 1.26 |
| NC1(Cc2ccc(Cl)cc2)CCN(c2ncnc3[nH]ccc23)CC1 | 2.25 | 2.06 | 0.71 | 0.51 | 0.58 | 0.53 | 0.47 | 1.24 | 1.88 | 0.79 | 0.79 | 0.26 | 0.46 | 1.47 | 0.26 | 0.97 | 0.62 | 0.68 | 0.64 | 0.33 |
| CC(C)[C@H](CO)Nc1nc(Nc2cccc(Cl)c2)c2ncn(C(C)C)c2n1 [Purvalanol A] | 2.77 | 5.05 | 0.1 | 0.46 | 3.08 | 3.68 | 0.09 | 4.08 | 1.7 | 0.39 | 5.95 | 2.06 | 0.15 | 3.95 | 3.63 | 7.22 | 2.8 | 6.09 | 1.87 | 0.54 |
| CCN1CCN(Cc2ccc(Nc3ncc(F)c(-c4cc(F)c5nc(C)n(C(C)C)c5c4)n3)nc2)CC1 | -0.28 | 0.1 | 0.59 | 0.27 | 0.39 | -0.01 | 0.46 | 2.49 | 5.93 | 0.23 | 3.28 | 0.25 | 0.17 | 1.39 | 0.47 | 0.16 | 2.97 | 2.79 | 1.91 | 5.62 |
| O=C(Nc1cc(C(F)(F)F)cc(C(F)(F)F)c1)c1cc(Cl)ccc1O | 1.44 | 1.34 | 2.1 | 1.28 | 0.01 | 0.57 | 2.75 | 1.42 | 0.39 | 2.43 | 0.1 | -0.16 | 0.55 | 1.46 | 0.24 | 0.5 | 0.7 | 0.29 | 0.16 | 0.52 |
| Cc1c(CN2CCN(C(=O)[C@H](C)O)CC2)sc2c(N3CCOCC3)nc(-c3cnc(N)nc3)nc12 [Apitolisib (GDC-0980, RG7422)] | 0.9 | 0.98 | 0.46 | 0.4 | 0.25 | 0.37 | 1.43 | 1.01 | 0.42 | 1.03 | 0.62 | 0.4 | 0.32 | 0.75 | 0.18 | 1.38 | 0.78 | 0.55 | 1.12 | 0.47 |
| COc1cc2ncc(-c3ccccc3)nc2cc1OC [Tyrphostin AG 1296] | 0.4 | 3.29 | 1.32 | 1.35 | 1.24 | 0.75 | -0.01 | 1.3 | 2.29 | 0.27 | 4.58 | -0.11 | 0.13 | 0.49 | 0.74 | 0.48 | 1.56 | 3.93 | 0.73 | 0.13 |
| O=c1c(O)c(-c2ccc(O)c(O)c2)oc2cc(O)cc(O)c12 [Quercetin] | 2.71 | 8.09 | 0.35 | 10.7 | 5.98 | 2.14 | 2.05 | 2.33 | 3.39 | 1.77 | 3.32 | 0.4 | 0.73 | 5.69 | 2.91 | 2.18 | 2.6 | 4.71 | 3.37 | 0.61 |
| CC1(C)C=Cc2c(ccc3c2OC[C@@H](c2ccc(O)cc2O)C3)O1 [Glabridin] | 0.87 | 2.93 | -0.87 | 3.61 | 0.86 | 1.29 | -0.38 | 0.24 | 0.34 | 0.51 | 0.34 | -0.24 | 0.88 | 0.93 | 0.6 | 0.36 | 0.74 | 0.79 | 1.12 | 0.7 |
| COc1cc(N2CCC(N3CCN(C)CC3)CC2)ccc1Nc1ncnc(Nc2ccccc2S(=O)(=O)C(C)C)n1 | 1.39 | 0.48 | 0.92 | 0.72 | 0.5 | 0.84 | 0.26 | 1.76 | 3.1 | 0.11 | 1.85 | 0.1 | 0.24 | 1.69 | 0.28 | 0.36 | 0.99 | 0.74 | 1.16 | 0.34 |
| C[C@@H](Oc1cc(-c2cnn(C3CCNCC3)c2)cnc1N)c1c(Cl)ccc(F)c1Cl | 2.74 | 1.69 | 0.88 | 0.44 | 1.69 | 1.7 | 0.08 | 0.54 | 10.6 | 0.54 | 5.46 | 0.63 | 0.35 | 1.31 | 0.48 | 0.08 | 2.49 | 5.73 | 3.79 | 0.57 |
| CC1=C(C(=O)Nc2ccc3[nH]ncc3c2)C(c2ccc(F)cc2)NC(=O)N1 (stereo not given) | 2.16 | 0.38 | 0.62 | 0.82 | 0.41 | 0.4 | -0.36 | 0.77 | 2.32 | 0.88 | 0.98 | 0.18 | 0.57 | 0.72 | 0.46 | 0.58 | 0.64 | 0.48 | 1.84 | 0.33 |
